# Laboratory results taken from the supplement of paper PMC6555819.
# Key:
# Assay in all cases: PBM binding z-score (relative to random genomic background probes); higher = stronger binding; sequences stand for … in GC…GCGATTGACAGCGTAGAATGAAGG
# [1] = test system: RARb homodimer (NR concentration 270 nM)
# How it was run: (§1)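 Binding z-scores take random background probes as their reference. They come from custom Agilent 4×180K protein-binding microarrays incubated 1 h with ligand-free nuclear receptor dimers, with antibodies against each partner (one per run) detecting binding. Scanned fluorescence was regression-normalized.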
# [2] = test system: RARg:RXRa (NR concentration 270 nM, RXRa partner concentration 90 nM)
# How it was run: as §1
# [3] = test system: RARg homodimer (NR concentration 270 nM)
# How it was run: as §1
# [4] = test system: RXRa DBDmut IVT, anti-RXR (DBD mutation: RXRa K156A/R161A, NR concentration 90 nM)
# How it was run: as §1
# [5] = test system: RXRa homodimer (NR concentration 180 nM)
# How it was run: as §1
# [6] = test system: THRa:RXRa (NR concentration 90 nM, RXRa partner concentration 90 nM)
# How it was run: as §1
# [7] = test system: THRa homodimer (NR concentration 90 nM)
# How it was run: as §1
# [8] = test system: VDR homodimer (NR concentration 270 nM)
# How it was run: as §1
Sequence,PBM binding z-score [1],PBM binding z-score [2],PBM binding z-score [3],PBM binding z-score [4],PBM binding z-score [5],PBM binding z-score [6],PBM binding z-score [7],PBM binding z-score [8]
CCTAGTGGGTCAGGAGGTCACACACCGGATATGA,4.61,6.26,5.86,-0.339,6.15,3.73,2.04,2.09
TCGAGTAGGTTACGGGAGCATTCAGGGATGAAGA,-0.0117,0.484,0.553,-0.267,0.792,1.89,-0.885,-0.591
CGTCCAAGGTCAACGCTAGGTCAGTGAAAGCATT,5.38,7.88,7.21,3.69,6.38,4.61,3.53,2.6
CCGAGTAAGTTACGAGGGGGCATTCAGTGCGAAT,1.29,1.47,0.902,1.57,1.31,2.32,0.139,2.59
TCGAGTAGGCTACGGGGGCATTCAGGGATGAAGA,1.01,1.2,0.904,0.682,1.13,3.63,0.228,2.66
CCGAGTAGGTTACGAGGGGGCATTCAATGCGAAT,1.91,3.12,2.47,1.05,2.2,3.78,0.33,2.09
TCTAGCAGGCCATAGGGTCACTCAAGAGGTACGG,3.27,3.6,2.95,0.333,3.87,3.25,1.93,1.64
CAAACTAGGTCAAAGGTCAAAATCGAGCCAACCA,5.03,8.72,7.08,3.07,10.1,4.95,1.51,2.94
CTATGTAGGTTCAGGGGGTCATTCAGTTTGAAAG,3.91,5.72,3.84,3.68,7.14,3.7,2.11,6.83
CGAACTAGGTCAAAGCACAGTGAAAGGCGACGTA,2.34,3.89,4.07,1.58,2.66,2.37,0.0185,0.261
CCGAGTAGGTTACGAGGGGGGATTCAGTGCGAAT,1.82,2.43,1.99,1.88,1.24,3.19,1.76,1.94
AGTCAAAGTTCACGAGGTAACGTAAGATTCAGCT,4.91,6.34,7.02,4.45,6.24,3.61,1.34,3.84
CCGAGTAGGTTACGAGGTGGCATTCAGTGCGAAT,0.473,0.479,0.466,0.226,0.697,0.837,-0.2,0.0157
TCTCGGAGGACACGAAAAGTCAGAGCTCGACATC,0.803,0.704,1.37,1.08,0.187,1.27,0.205,-0.252
CGGACTAGGTCACCAGGACAGTGAAGAGGTTGGA,3.18,4.13,5.61,1,3.39,3.14,2.14,0.337
ATATGTAGGTTAAGGTCATTCAGAAAGTAGGGAA,4.18,4.81,4.96,2.75,4.96,4.41,4.8,4.05
CAAACTAGGTCAAGGGGTCAAAGTCCGCTTCCCG,5.65,8,7.19,2.98,8.47,4.64,2.49,4.55
CGTCAAAGTTCAAGGTTACGTAACAGAAAGCAGC,4.45,5.57,6.33,4.73,4.85,3.43,1.33,3.55
TCGAGTAGGTTACGGAGGCATTCAGGGATGAAGA,0.171,0.578,0.4,-0.134,0.833,1.1,-0.655,-0.549

Sequence,PBM binding z-score [1],PBM binding z-score [2],PBM binding z-score [3],PBM binding z-score [4],PBM binding z-score [5],PBM binding z-score [6],PBM binding z-score [7],PBM binding z-score [8]
CCGAGTAGGTTACGAGGGCGCATTCAGTGCGAAT,0.436,0.647,0.287,-0.122,0.655,0.838,-0.711,0.0173
ATATGTAGGTTAGGGTGATTCAGAAAGTAGGGAA,1.48,0.779,0.813,0.979,1.02,2,1.65,0.713
CGTCAAAGTTCAAGGTAATGTAACAGAAAGCAGC,4.04,5.25,6.13,4.23,4.26,2.88,0.964,3.14
CGTCCAAGGTCAGAGAGGTCAGTGTATGCCGAGT,5.2,6.1,6.77,3.28,5.29,4.14,3,5.78
TCGAGTAGGTTACGGGGGAATTCAGGGATGAAGA,1.1,1.42,1.05,0.995,1.37,1.93,0.716,0.477
CCCGCTAGGTCATGGTCAGCTAATCTACAGTATG,3.38,4,4.55,1.57,3.06,3.21,1.91,0.379
ACTAGCAGGCCAAAGGTCACTCAAGATTAGTCCG,4.87,6.14,5.41,0.861,6.31,3.6,0.91,1.58
CCTAGTTGGTCAGGAGGTCACATACCGGATATGA,4.17,4.57,3.85,0.947,3.92,3.32,2.13,2.4
TCGGGTAGGTTACGGGGGCATTCAGGGATGAAGA,3.18,4.23,4.1,3.04,3.43,4.32,3.14,4.85
CCGAGTAGGTTACGAGGGGGCATACAGTGCGAAT,2.29,3.21,2.68,1.2,2.14,3.61,0.618,2.68
CAAACTAGGTCAAAGGTCAAGGTCGAGCCAACCA,5.8,8.92,7.7,3.18,9.96,4.92,2.98,3.42
ACTTACGGGTCAAGGAGGTTATAGCACGCGTATA,3.46,5.23,4.78,2.07,5.73,3.33,0.489,2.26
AATACAGGGTGATCGTAGGCCAGAGTACGCACAG,0.66,0.545,0.556,-0.0921,0.57,1.73,0.135,0.376
TCTGCTAGGTCAGTTGGGCAGCTAACGAGCTGCC,1.91,2.37,3.42,0.193,0.493,1.12,-0.349,-0.821
ATATGTAGGTTAGGGTTATTCAGAAAGTAGGGAA,1.72,1.45,1.05,1.06,2.13,2.45,1.52,1.23
AGAATGAGGTTATACGTAGGTCAGGGAAGAAAGT,3.18,6.03,2.35,1.74,3.96,3.74,1.44,1.87
ACATGTAGGTTAGGGTCATTCAGAAAGTAGGGAA,3.51,4.16,3.32,3.02,5.14,4.05,3.66,3.75
CTATGTAGGTTAAAGGGGTCATTCAGTTTGAAAG,4.23,5.28,4.06,2.87,6.56,3.91,1.29,6.99
CTATGTAGGTTAAGGGGATCATTCAGTTTGAAAG,0.917,0.82,0.66,0.605,1.12,0.96,0.136,0.834

Sequence,PBM binding z-score [1],PBM binding z-score [2],PBM binding z-score [3],PBM binding z-score [4],PBM binding z-score [5],PBM binding z-score [6],PBM binding z-score [7],PBM binding z-score [8]
CGAACTAGGCCAAAGGACAGTGAAAGGCGACGTA,0.837,0.441,1.2,-0.376,0.196,-0.277,-0.915,-0.627
CGTCCAAGGTCATAGGAGTTCAGTGAAGACAGAT,4.79,6.25,6.57,4.22,6.23,4.71,2.7,5.97
CCGAGTAGGTTACCAGGGGGCATTCAGTGCGAAT,2.4,2.93,2.52,0.717,2.06,3.68,0.758,3.64
CAAAGTAGGTCAAGGTCAAAGTCGGTTTGTGCCA,5.16,6.15,6.56,3.29,6,4.22,3.66,4.44
TCTTATAGATCAATAGAGGTTAAGAAAGTGCGCT,1.22,1.04,0.633,0.906,1.75,2.49,0.125,0.336
CAAACTAGGTCACCGGGAGGTCAAAGTCCGCATG,5.88,8.67,7.68,2.07,7.06,4.94,4.06,4.85
TCATATAGGTGAAAGGTGAAAGTCGGTGTGGTAA,2.31,3.45,1.46,2,4.53,2.15,0.384,0.0995
CGAACTAGGTCAGAACAGGACAGTTAAGGATGAT,2.09,2.45,3.49,0.671,1.3,3.48,0.637,0.142
CATACAGGGTCCGCTAGGCCAGAGTAGGGACGGC,-0.0807,-0.0159,0.424,-0.419,-0.247,-0.0805,-0.241,-0.213
ACTAACAGGCCAAGGGTCACTCAAGATTAGTCCG,4.08,4.46,4.16,1.23,4.7,2.9,0.619,1.46
CTAACTAGGTCACCGGAAGGTCAAAGTCCGCATG,5.66,8.24,7.39,2.16,6.18,4.48,2.98,2.9
ATATGTAGTTTAGGGTCATTCAGAAAGTAGGGAA,3.24,4.01,2.73,2.93,5.24,4.29,3.64,4.3
CGTCCAAGGTCAATTCTAGGTCAGTGAAAGCATT,5.03,7.43,6.42,3.52,4.75,4.64,3.17,2.76
TCGAGTAGGTTACGCGGGCATTCAGGGATGAAGA,0.619,0.799,0.653,-0.0929,0.864,0.97,-0.444,-0.617
AGTCAAATTTCACTAGGTAACGTAAGATTCAGCT,0.0165,-0.19,0.218,0.395,-0.206,0.638,0.471,0.31
CGAACTAGGTCAAAGGAAAGTGAAAGGCGACGTA,2.25,3.46,4.01,1.15,2.39,1.95,0.083,0.538
TCGAGTAGGTTACGGGGGCAATCAGGGATGAAGA,2.12,3.25,2.36,1.52,2.73,3.4,0.675,2.03
CGATCTAGGTCACCAGGACAGTGAAGAGGTTGGA,3.47,4.36,5.15,1.35,3.32,3.44,2.13,0.435
CGAACTAGGTCAAAGGACGGTGAAAGGCGACGTA,2.59,3.97,4.3,1.49,2.68,2.3,-0.112,-0.106
